Most compounds without a hit are left out; they make up all but 7.9% or so of the library.
HT1080NT lethal – qHTS for induction of synthetic lethality in tumor cells producing 2HG: qHTS for the HT-1080-NT fibrosarcoma cell line; HT-1080-NT fibrosarcoma viability, CellTiter-Glo ATP luminescence, 48 h; Potency, µM (top dose mostly 46.1 µM), for the others: at the top dose activity, negative = less viability, usual class: cytotoxic; hit rate 1.6% among 360,000; AID 686970, 2013;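 note: NT is the 2HG producing partner of a matched IDH1 knockdown line; 0% = DMSO-treated cells and -100% = media-only wells without cells; nearly all actives have a fitted effect of over 55% in size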
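HT-1080-NT fibrosarcoma cells (2HG-overproducing), 750 cells/well in RPMI with 5% FBS, dosed after 2 h and incubated 48 h at 37C. CellTiter-Glo luminescence normalized to DMSO and no-cell wells; concentration-response curves fitted and classed.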
KB-V1 cytotox – qHTS assay for MDR1-selective chemotherapeutics: Primary screen using the drug-selected MDR subline cells KB-V1 | KB-V1 MDR cells viability, CellTiter-Glo, 72 h | Potency, µM (top dose mostly 46.1 µM), actives largely listed as cytotoxic | hit rate 3.4% among 400,000; note: % is set by controls: 0 for no effect and ±100 for the full control effect; nearly all actives have a fitted effect of over 60% in size
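Readout: CellTiter-Glo luminescence, 10 min after addition. Cells: KB-V1 MDR subline, 72 h at 37 degrees C with compound. Analysis: corrected, normalized data fitted to concentration-effect curves.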
MCF10A rereplic – A quantitative high throughput screen for small molecules that induce DNA re-replication in MCF 10a normal breast cells; MCF 10A DNA re-replication, Hoechst nuclear intensity, 48 h; Potency, µM (titrated, usually from 46.1 µM), for the others: at the highest dose activity, positive = re-replication, usual class: activators; hit rate 2.9% among 350,000; note: % of control where 0% means no effect; nearly all actives have a fitted effect of over 50% in size
SW480 rerep – A quantitative high throughput screen for small molecules that induce DNA re-replication in SW480 colon adenocarcinoma cells | SW480 DNA re-replication, Hoechst DNA content imaging, 48 h | Potency, µM (top dose mostly 46.1 µM), for the others: at the top dose re-replication activation, actives largely listed as activators | hit rate 1.8% among 340,000; note: % of control where 0% means no effect; nearly all actives have a fitted effect of over 55% in size
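First, 250 cells per well were seeded. Next, compound or vehicle (23 nL) was pinned in, plates sat 48 hr at 37 C. Finally Hoechst was added for 40 min before fluorescence scanning.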
KB-3-1 tox – qHTS assay for MDR1-selective chemotherapeutics: Primary screen using the parental adenocarcinoma cell KB-3-1. KB-3-1 viability, CellTiter-Glo ATP luminescence, 72 h. Potency, µM (highest dose often 46.1 µM), most hits filed as cytotoxic. hit rate 1.4% among 400,000. AID 1347075, 2019; note: % is set by controls: 0 for no effect and ±100 for the full control effect; nearly all actives have a fitted effect of over 60% in size
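72 h, 37 °C compound treatment of KB-3-1 parental cells; CellTiter-Glo added, 10 min, luminescence read. Data corrected against DMSO-only plates and normalized before curve fitting.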
HT1080 IDH1KD tx – qHTS for induction of synthetic lethality in tumor cells producing 2HG: qHTS for the HT-1080-IDH1KD cell line. HT-1080 IDH1 knockdown viability, ATP luminescence, 48 h. Potency, µM (doses to about 46.1 µM), for inactives: at the highest dose activity, negative = toxicity, actives largely listed as cytotoxic. hit rate 2% among 360,000. AID 686971, 2013;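 note: 0% = DMSO wells and -100% = cell-free medium wells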
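HT-1080-IDH1KD cells (IDH1 knocked down), 750/well in RPMI with 5% FBS, treated with compound 48 h at 37 degrees C. Viability by CellTiter-Glo luminescence, normalised to DMSO and no-cell wells; concentration-response curves classed.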
* hit, by the source's call; i = inactive; ? = inconclusive; / = not tested or not shown; ! = a repeat was not active; [ ] = dose if it differs, or a comment. Calls come from the whole dose curve; as a rule, active = well fitted curve in the direction sought with a large enough effect; inconclusive = small, poorly fitted or top-dose-only effect, or another doubt; inactive = no such curve, though single readings can be large; an effect the other way counts as inactive or inconclusive. Potency is the fitted concentration of half-maximal effect.

SMILES	HT1080NT lethal	KB-V1 cytotox	MCF10A rereplic	SW480 rerep	KB-3-1 tox	HT1080 IDH1KD tx
CCCNC(=S)N(Cc1ccccc1)Cc1nc2ccccc2c(=O)[nH]1	-2%	5.2µM*	-3%	-106%	?	0%
O=C(CNC(=O)c1ccccc1F)N/N=C/c1cc(Br)ccc1OC(=O)/C=C/c1ccco1	-41%	16µM*	?	6.5µM*	?	4.6µM*
CON(C)c1nc(OCCNC(=O)OCc2ccc(Cl)cc2C)nc(N(C)C)n1	-5%	1.6µM*	7%	-1%	i	-3%
N#CNC(=Nc1ccc(F)cc1)SCc1ccccc1	12%	i	?	3.7µM*	i	-3%
Cc1cccc(C(=O)NCC(=O)OCC(=O)c2ccc3ccccc3c2)c1	/	i	/	/	i	/
CCn1cc(S(=O)(=O)c2ccccc2)c(=O)c2cc(C)ccc21	/	i	/	/	i	/
Cc1cccc(C#CC2=CC(=O)CC(C)(C)C2)c1	16%	i	/	/	i	0%
Cc1ccccc1NC(=O)Cc1nc(COC(=O)c2ccc(NC(N)=O)cc2)cs1	-20%	i	-16%	-7%	i	-11%
COc1ccc(OC)c(C2NC(=O)NC(C)=C2C(=O)Nc2ccc(F)cc2)c1 (stereo not given)	/	i	/	/	i	/
CCOc1ccccc1CNC(=O)C1CCN(c2nnc(C)c3c(C)n(-c4ccc(C)cc4)nc23)CC1	?	i	23µM*	?	?	13µM*
CC(=NO)c1cc(Br)c2cccc3c2c1CC3	-2%	i	/	/	i	8%
Cc1ccc(N=C2SC(C(=O)Nc3ccc(OC(F)(F)F)cc3)C(N)=C2C(=O)Nc2c(C)cc(C)cc2C)cc1 (stereo not given)	15µM*	?	3.7µM*	12%	?	18µM*
COc1cc(OC)c(C(=O)OCC(=O)NC23CC4CC(CC(C4)C2)C3)cc1OC	-1%	8.2µM*	17%	-5%	i	0%
CC(OC(=O)c1ccc(-c2ccc(O)cc2)cc1)C(=O)NC1CCCCC1C (stereo not given)	-1%	16µM*	17%	8%	?	-6%
O=C(/C=C/c1cccs1)c1ccc(N2CCOCC2)cc1	1%	i	?	4%	i	2%
Cc1ccc(C)c(N2N=C(C(=O)Nc3ccccc3N3CCCC3)CCC2=O)c1	?	?	21µM*	?	i	?
COc1ccc(S(=O)(=O)NCc2ccccn2)cc1NC(=O)c1ccccc1F	4.6µM*	1.8µM*	13µM*	5.8µM*	1.5µM*	5.8µM*
Cc1ccc(-c2nc3cccnc3o2)cc1NC(=O)COc1ccc(Cl)cc1C	-1%	?	27%	-1%	i	-2%
COc1ccccc1-c1ccc(/C=C2\C=CC(=O)O2)o1	-27%	i	21µM*	?	i	?
COc1ccc(C(=O)Nc2ccc3ccccc3c2)c(OC)c1	-6%	18µM*	?	1%	?	-11%
Cc1cc(Nc2nc(Cl)c(Cl)cc2Cl)n(-c2ccccc2)n1	?	?	?	26%	12µM*	?
O=C(CCCn1c(=S)[nH]c2cc3c(cc2c1=O)OCO3)N1CCN(c2ccccc2)CC1	5%	i	1%	-8%	i	1%
CCOc1ccc(CCNC(=O)c2cc3c(-c4ccc(OC)c(OC)c4)nn(C)c3s2)cc1OCC	/	23µM*	/	/	i	/
CC1CCCN(Cc2c(O)ccc3c(=O)c(-c4nc5ccccc5s4)c(N)oc23)C1 (stereo not given)	?	?	21µM*	?	?	18µM*
Cc1c(C(=O)O)cccc1-c1ccc(/C=N/n2cnnc2)o1	14%	i	5%	-12%	i	1%
SMILES	HT1080NT lethal	KB-V1 cytotox	MCF10A rereplic	SW480 rerep	KB-3-1 tox	HT1080 IDH1KD tx
Cc1ccc(-c2cc(-c3ccc(C)o3)nc(N)c2C#N)cc1	-10%	i	?	23µM*	i	-5%
COC(=O)c1ccc(/C=N/Nc2nc(-c3ccc(C)cc3)cs2)cc1	22%	i	?	2%	i	10%
COCCNC(=O)c1cc2c(c(-c3cccc(C#Cc4ccc(OC)c(OC)c4)c3)n1)[C@H](CCO)N(S(=O)C(C)(C)C)C2 (stereo not given in full)	?	i	/	/	i	?
COc1c(C)cc(Br)cc1C(=O)Nc1cccc(NC(=O)c2ccco2)c1	-1%	3.3µM*	?	-2%	i	9%
COC(=O)CCC(C(=O)CN1C(=O)c2ccccc2C1=O)N1C(=O)c2ccccc2C1=O (stereo not given)	2%	?	-7%	-4%	i	8%
N#Cc1ccccc1Sc1ccccc1C(=O)Nc1ccc(Br)cc1	1%	18µM*	9%	7%	i	-1%
Cc1c(N=Nc2c(-c3ccc([N+](=O)[O-])cc3)[nH]n(C(N)=S)c2=O)cccc1[N+](=O)[O-]	?	16µM*	?	?	21µM*	?
O=C(c1ccc(COc2ccc(Cl)cc2)o1)N1N=C(C(F)F)CC1(O)C(F)F (stereo not given)	?	i	?	9%	?	?
COc1ccccc1Nc1nc(-c2ccccc2F)nc2ccccc12	/	8.2µM*	/	/	?	/
CCc1nnc(NC(=O)c2nc(S(=O)(=O)Cc3ccc(C)cc3)ncc2Cl)s1	18µM*	?	1.3µM*	93%	16µM*!	15µM*
COc1cc(OC)c(C(=O)OCC(=O)NC2CCCC2)cc1OC	16%	i	0%	-5%	i	10%
CCCc1c(-c2cccc(F)c2)ncn1CCc1ccccc1OC	?	18µM*	/	/	?	?
O=Nc1ccc(NOC(=O)c2ccccc2Br)cc1	-3%	?	7%	?	i	0%
O=c1cc(CN2CCCCC2)c2ccccc2o1	21%	i	/	/	i	17%
Cc1cc(C)c(OCC(=O)Nc2ccccc2N2CCOCC2)c(C)c1	-11%	i	?	?	21µM*	?
CS(=O)(=O)c1ccc(/C=C2\C=Cc3ccccc32)cc1	/	i	/	/	i	/
COc1ccc(OC)c(-c2noc(CSc3nnc(-c4ccccc4)n3-c3ccccc3)n2)c1	/	i	/	/	i	/
O=C(C1CCC(Cn2c(=S)[nH]c3ccccc3c2=O)CC1)N1CCN(c2ccccn2)CC1 (stereo not given)	-1%	?	-5%	-7%	?	-4%
Nc1nc2cc3ccccc3cc2[nH]c1=O	0%	3.7µM*	5%	6%	6.5µM*	-5%
COC(=O)CN(C(=S)Nc1ccc(F)cc1)C1CC(=O)N(c2ccccc2)C1=O (stereo not given)	-3%	i	-3%	-1%	i	-2%

High-throughput results from PubChem BioAssay.
